Screening data: PubChem, Broad Institute
Hits are enriched below; roughly 2.2% of the tested compounds scored in any of these assays.
EWS-Fli inh = inhibitors of EWS/Fli oncoprotein transcriptional activity; A673 NR0B1-luciferase reporter, viability-normalised; inhibition, % at 12.6 µM; 350,000 tested, 0.67% active;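 active means mean inhibition of at least 50% after viability correction, with every replicate also passing that limit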;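 further: firefly luciferase signal divided by Alamar Blue viability fluorescence both relative to DMSO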
Shn3 inh set2 = inhibitors of Schnurri-3 3'UTR reporter in osteoblasts; inhibition, % at 12.5 µM; AID 588674; 360,000 tested, 0.52% active; Clone20 osteoblast Shn3 3'UTR firefly luciferase, 24 h;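 active means mean inhibition of at least 75% with every replicate also reaching 75%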;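 further: 0% = median of neutral control wells and 100% = pilot-screen positive control compound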
LGR2 inh = Drosophila LGR2 receptor signaling inhibition | HEK293 LGR2, CRE-luciferase, bursicon-stimulated, 4 h | inhibition, % at 9.99 µM | 380,000 tested, 0.35% active;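 active means drop in luminescence signal, shown as inhibition above about 50% in the replicate tests, limit read from the data, passing the limit was not always enough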;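 further: agonist challenge used bursicon conditioned medium at about half maximal strength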
EBV LMP1 NFkB = Epstein-Barr LMP1 NF-kappaB reporter inhibition | LMP1-induced NF-kappaB luciferase reporter cells, luminescence | inhibition, % at 12.5 µM | 350,000 tested, 0.69% active | AID 504558; in the data active means inhibition above about 41%;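 further: 0% = neutral control wells and 100% = reference inhibitor control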
TRPM1 prom inh = inhibitors of MITF-driven TRPM1 promoter in melanoma cells; inhibition, % at 12.5 µM; 330,000 tested, 0.83% active; AID 488899; SK-MEL-5 TRPM1 promoter luciferase, 24 h;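 active means mean inhibition across replicates of 60% or more, whatever share of single replicates reaches that level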
PAX8 inh HTS = PAX8 transcriptional activity inhibition; RMG-I TPO-luciferase reporter, SteadyGlo, 24 h; inhibition, % at 12.6 µM; 360,000 tested, 1.2% active;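 active means mean replicate inhibition at least 60% with every replicate also reaching 60%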;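 further: luciferase light reporting Pax8 driven TPO promoter activity; plate controls were median of neutral control wells for no effect and mitoxantrone controls for full effect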
Active calls of the source: *; ? = inconclusive; / = no result shown.

SMILES	EWS-Fli inh	Shn3 inh set2	LGR2 inh	EBV LMP1 NFkB	TRPM1 prom inh	PAX8 inh HTS
COCC#Cc1ccc2c(c1)O[C@@H](CN(C)CC1CC1)[C@@H](C)CN([C@@H](C)CO)S2(=O)=O	8	/	9	/	/	/
COc1cccc(NC(=O)Nc2nc(-c3ccc(OC)c(OC)c3)cs2)c1	65*	75	?	52*	80*	104*
O=C(c1ccccc1)c1nn(-c2ccc(Cl)cc2)c(=O)cc1C(F)(F)F	/	74	/	64*	24	/
COc1ccc2c3c([nH]c2c1)[C@@H](CO)N(C(=O)Nc1ccc(F)cc1)CC31CN(S(=O)(=O)c2ccc(C)cc2)C1	0	/	17	/	/	68*
COc1ccc(S(=O)(=O)Nc2ccc3c(c2)C(=O)N([C@@H](C)CO)C[C@@H](C)[C@@H](CN(C)S(=O)(=O)c2ccc(Cl)cc2)OCCCC[C@@H](C)O3)cc1	4	/	19	/	/	69*
CCN(CC)S(=O)(=O)c1cccc(C(=O)N/N=C(\C)c2ccc(O)cc2O)c1	-8	93*	4	-16	71*	35
CCCNC(=O)N1[C@H](CO)[C@H](c2ccccc2-c2ccc(OC)cc2)[C@@H]1C#N	16	/	-4	/	/	-2
O=C(NC1CCCCC1)N1CCN(c2ccc(Cl)cc2)CC1	/	37	-1	8	-3	-12
C=CC1c2cc(OC)c(OC)cc2CC(C)N1Cc1ccc(OC)cc1 (configuration not stated)	56*	/	/	/	/	12
C/C(=N\NC(=O)c1c([N+](=O)[O-])c(C)nn1C)c1ccc(NC(=O)C2CCCC2)cc1	52*	33	-17	0	19	-1
CC(C)(C)C1CCc2c(sc(NC(=O)CSc3ncn[nH]3)c2C#N)C1 (configuration not stated)	/	29	/	-1	8	22
COc1ccc(CN(C)c2ccc(S(=O)(=O)N3CCN(C)CC3)cc2[N+](=O)[O-])cc1OC	12	88*	/	24	13	36
CCCCCCCn1ccc(=N)cc1	/	85	/	93*	37	/
O=S(=O)(c1ccccc1F)N1CC[C@H]2[C@H](CO)Nc3ccc(-c4cccc(F)c4)cc3[C@H]21	0	/	-14	/	/	15
CCCN1[C@@H]2c3ccc(-c4ccc(F)cc4)c(=O)n3C[C@@H]2[C@@H](CO)[C@@H]1C(=O)N[C@@H](C)c1ccccc1	11	/	8	/	/	32
CN1CCN(C2Cc3ccc(F)cc3Sc3cc(F)c(Cl)cc32)CC1 (configuration not stated)	10	/	9	-10	3	4
C[C@@H]1CN([C@@H](C)CO)C(=O)c2cc(NC(=O)Cc3ccccc3)ccc2O[C@@H](C)CCCCO[C@@H]1CN(C)S(=O)(=O)c1ccc(Cl)cc1	7	/	15	/	/	20
Cc1cc(C)c(C#N)c(SCc2ccc(F)cc2)n1	-5	-7	-12	2	-4	12
CC=Cc1ccc2n(c1=O)C[C@H]1[C@H](CO)[C@@H](C(=O)NCc3ccc(F)cc3)N(CC)[C@@H]21 (mixture of isomers)	-11	/	7	/	/	/
Cc1[nH]c2ccccc2c1/C=N/NC(N)=S	2	3	5	6	-7	21
COc1cc(OC)c2c(-c3cccc(-c4ccc(C(F)(F)F)cc4)c3)cc(=O)oc2c1	?	38	17	22	29	-18
CC1(C)CC(=O)c2c(O)cc(OCC(=O)Nc3ccc(S(N)(=O)=O)cc3)cc2O1	-2	9	12	6	-6	/
COc1ccc(C#Cc2cnc3c(c2)C(=O)N([C@H](C)CO)C[C@H](C)[C@H](CN(C)S(=O)(=O)c2cccs2)O3)cc1OC	-10	/	-16	/	/	/
CCCC#Cc1ccc2c(c1)O[C@@H](CN(C)C(=O)CC1CC1)[C@H](C)CN([C@@H](C)CO)S2(=O)=O	8	/	8	/	/	/
O=C(Nc1cc(Cl)ccc1-n1cncn1)c1ccc([N+](=O)[O-])o1	37	-28	19	-3	53	63*
SMILES	EWS-Fli inh	Shn3 inh set2	LGR2 inh	EBV LMP1 NFkB	TRPM1 prom inh	PAX8 inh HTS
C[C@H]1CCCCO[C@H](CN(C)C(=O)Nc2ccc(C(F)(F)F)cc2)[C@@H](C)CN([C@@H](C)CO)C(=O)c2cc(NS(=O)(=O)c3ccc(F)cc3)ccc2O1	4	/	17	/	/	84*
COc1ccc(C#Cc2ccc([C@H]3[C@@H](CO)N4CCCCN(C(=O)Nc5cccc(F)c5)C[C@@H]34)cc2)cc1	5	/	-36	/	/	15
C[C@H]1CN([C@@H](C)CO)C(=O)c2cc(C#Cc3ccccn3)cnc2O[C@@H]1CN(C)CC1CCCC1	-8	/	/	/	/	-26
Cc1ccc2c(c1)sc(=NC(=O)c1cccs1)n2C	78*	4	96*	33	35	39
C[C@@H]1CN([C@H](C)CO)C(=O)c2c(c3ccccc3n2C)-c2ccccc2CO[C@H]1CN(C)S(=O)(=O)c1ccc(C(F)(F)F)cc1	16	/	29	/	/	83*
Cc1c(Cl)cccc1NC(=O)CC(Cc1ccccc1)C(=O)O (configuration not stated)	-22	4	0	44*	-7	11
CCC(=O)Nc1ccc2c(c1)OC[C@@H](C)N(C(=O)CN(C)C)C[C@H](C)[C@H](OC)CN(C)C2=O	5	/	6	/	/	1
COc1cccc(C#Cc2ccc([C@@H]3[C@@H](C#N)N(C(=O)c4ccccn4)[C@@H]3CO)cc2)c1	-14	/	4	/	/	43
CCN(CC)c1ccc(/C=N/N=C(N)N)c(O)c1	54*	-11	-15	11	25	12
COc1ccc2cc(-c3ccsc3)ncc2c1	-56	-23	-68	-17	62*	-91
CCCCn1c(CN(C)Cc2ccccc2)nc2c1c(=O)n(C)c(=O)n2C	/	87*	/	12	19	/
C[C@@H]1CCCCO[C@H](CN(C)S(=O)(=O)c2cn(C)cn2)[C@H](C)CN([C@@H](C)CO)C(=O)c2cc(NC(=O)NC3CCCCC3)ccc2O1	0	/	-7	/	/	-11
COC(=O)c1cccc(NS(=O)(=O)c2cccs2)c1C	/	-2	-6	0	-9	-9
CC1CCC(C(C)C)C(OC(=O)C[n+]2cccc(C(N)=O)c2)C1 (configuration not stated)	/	5	/	-8	-4	/
COc1ccc([Si](C)(C)[C@H]2[C@H](CCn3cc(CCO)nn3)O[C@@]3(C(=O)N(Cc4cccc(N5CCOC5=O)c4)c4ccccc43)[C@@H]2C)cc1	-1	/	/	/	/	83*
CO[C@H]1CN(C)C(=O)c2cc(NC(=O)C3CC3)ccc2OC[C@@H](C)N(CC2CC2)C[C@H]1C	-9	/	-14	/	/	-12
O=C(Nc1ccc2c(c1)OCO2)Nc1ccc2c(c1)OCO2	-67	-106	-39	-21	-71	-193
